Compound activity: PubChem BioAssay, several laboratories
Only some compounds are listed: those with a hit (about 1.8% of all), similar ones and a draw of the others.
GRK2 aptamer HTS: blocks RNA aptamer binding to human GRK2; inhibition of aptamer binding, % at 10 µM; 330,000 compounds, 0.59% hits; P25098; bead flow cytometry, FAM-aptamer displacement from GRK2;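 active means inhibition of aptamer binding above 40%, roughly 3 SD of noise, on plates passing a quality check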;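 further: median bead fluorescence of bound FAM aptamer so fluorescent compounds give negative values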
DSG3 Ab inh: human desmoglein-3 autoantibody binding inhibition; DSG3-coupled beads, scFv-anti-DSG3-GFP binding, flow cytometry; stronger effect = lower value; 310,000 compounds, 0.48% hits; AID 588358; P32926; binding (percent of control), % at 10 µM;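 active means binding more than 3 SD below its plate's average and above zero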;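 further: hits lower antibody fragment binding to DSG3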
LANA-H2B inh: blocks KSHV LANA binding to histone H2A/H2B; cell-free LANA-H2A/H2B peptide, fluorescence polarization; inhibition, % (test concentration not listed); 320,000 compounds, 0.6% hits; in the data active means inhibition mostly above about 10%, no sharp cut-off; inactive means mostly below about 6.7%
HDAC3 inh: human HDAC3 inhibition | O15379 | inhibition, % at 8.3 µM | AID 2718 | recombinant HDAC3, fluorogenic peptide/trypsin coupled, fluorescence | 320,000 compounds, 0.15% hits; in the data active means inhibition above about 26%, passing the limit was not always enough
PKD1 kinase inh: blocks activity of human protein kinase D1 | Q15139 | PKD1 kinase fluorescence polarization assay | inhibition, % (no concentration beside the values) | 200,000 compounds, 0.056% hits
VLA-4 inh: inhibition in a human VLA-4 binding assay | inhibition, % (about 7 µM as worked out from the volumes in the protocol) | VLA-4 expressing cells, ligand binding flow cytometry | P13612 | AID 2557 | 330,000 compounds, 0.2% hits
Of the large screens only hits and unclear results are named; the others gave an inactive call. Unless noted, no stated cut-off is given here; in the data, active means inhibition above about 50%; inactive means the rest.

Cc1nc2ccccc2nc1OCC(=O)Nc1ccc2ccccc2c1	DSG3 Ab inh 65
CN(c1ccc(O)cc1)c1nc(-c2ccccc2)cs1	LANA-H2B inh active
CC(=O)c1ccc(CCCCCCCCCC(=O)O)s1	LANA-H2B inh 2.8
CCOc1ccc(N2C(=O)CC(NC3CCN(C(=O)c4cccs4)CC3)C2=O)cc1 (centres undefined)	none (no result: PKD1 kinase inh)
Nc1nc(SCc2nnc(SCC(=O)O)n2-c2ccccc2)nc2sc3c(c12)CCCC3	DSG3 Ab inh -17.2
CCC(C)[C@H](NC(=O)N1CCn2c1nc1ccccc12)C(=O)NCCc1ccc(OC)c(OC)c1 (some centres undefined)	none (no result: PKD1 kinase inh)
Cc1cccc(C)c1NC(=O)CN1CCN(C(=O)c2ccc(OCc3cn4ccccc4n3)cc2)CC1	none (no result: PKD1 kinase inh)
COc1ccc(NC(=O)CCc2ccccc2)cc1NC(=O)c1ccco1	LANA-H2B inh 28
Cc1ccc2c(=O)cc(C(=O)NC3CCS(=O)(=O)C3)oc2c1C (centres undefined)	none (no result: LANA-H2B inh, HDAC3 inh, PKD1 kinase inh)
CCOC(=O)C1=C(N)n2c(s/c(=C\c3cccnc3)c2=O)=C(C(=O)OC)C1c1cccnc1 (centres undefined)	DSG3 Ab inh 88
CNCCCN1c2ccccc2CCc2ccccc21	LANA-H2B inh 9.8
COc1cccc(C(=O)N2CCSC2=S)c1	HDAC3 inh 37
Cc1nnc(NC(=O)C2CC(=O)N(c3ccc4c(c3)OCCO4)C2)s1 (centres undefined)	LANA-H2B inh 21 (no result: PKD1 kinase inh)
COc1cccc(C(=O)NNS(=O)(=O)c2ccccc2)c1	none (no result: GRK2 aptamer HTS, LANA-H2B inh, HDAC3 inh, PKD1 kinase inh, VLA-4 inh)
Cc1nc(Sc2ccccc2)c(C#N)cc1-c1ccccc1	LANA-H2B inh 130
COc1ccc(/C=N/NC(=O)c2cccc(Br)c2)cc1COc1ccccn1	none (no result: PKD1 kinase inh)
CC(C)C(c1nnnn1C1CCCCC1)N1CCOCC1 (centres undefined)	LANA-H2B inh 19
CN(C)c1ccc(-c2cc([C@H]3[C@@H]4C=CCC[C@@]4(C)C(=O)N3Cc3ccccc3)ccc2F)cc1	LANA-H2B inh 14 (no result: PKD1 kinase inh)
CC1(C)S[C@@H]2[C@H](NC(=O)[C@H](N)c3ccccc3)C(=O)N2[C@H]1C(=O)O	none
CC1CCCC(NC(=O)C2CCN(C(=O)Nc3ccccc3)CC2)C1C (centres undefined)	none (no result: PKD1 kinase inh)
O=C(C1CCN(S(=O)(=O)c2cnc[nH]2)CC1)N1CCN(c2ncccn2)CC1	LANA-H2B inh 17
CCOc1ncccc1C(=O)OCC(=O)N(CC(C)C)c1c(N)n(Cc2ccccc2)c(=O)[nH]c1=O	none (no result: PKD1 kinase inh)
COc1ccc(NC(=O)CN2C(=O)S/C(=C/c3cccn3-c3ccc(C(=O)O)cc3)C2=O)cc1	GRK2 aptamer HTS 49 (no result: DSG3 Ab inh, PKD1 kinase inh)
COC(=O)c1ccc(CSc2nc3scc(-c4cccs4)c3c(=O)[nH]2)o1	HDAC3 inh 42.2
O=C(N/N=C\c1c(O)ccc2ccccc12)c1ccc(O)cc1	none (no result: PKD1 kinase inh)
CCOC(=O)c1c(C)n(C)c2ccc(OC)c([N+](=O)[O-])c12	none
C=CCNC(=S)Nc1ccc(Cl)cc1F	none
CC1=CC(C)(C)[N+](C)=CN1c1ccccc1	none
O=C(O/N=C(/c1ccccc1)c1ccncc1)c1cccc(F)c1	none
CC(C)(C)Cc1c(-c2ccc(F)cc2)nc2ccc(Cl)cn12	none (no result: GRK2 aptamer HTS, LANA-H2B inh, HDAC3 inh, PKD1 kinase inh, VLA-4 inh)
CC(=O)Nc1ccc(N=c2cc([N+](=O)[O-])cc(Cl)n2O)cc1	none (no result: PKD1 kinase inh)
COC(=O)C1=C(C)NC(=S)NC1c1ccc(-c2cccc(Cl)c2)o1 (centres undefined)	HDAC3 inh 29
CCN(CC)C(=O)Cn1cnc2sc(C)c(S(=O)(=O)N3CCC(C)CC3)c2c1=O	none (no result: PKD1 kinase inh)
OCCCc1nc2n(n1)C(c1cccs1)C=C(c1ccc(Br)cc1)N2 (centres undefined)	LANA-H2B inh 102 (no result: DSG3 Ab inh)
CCN(CC)c1ccc(S(=O)(=O)N2CCOCC2)cc1NC(=O)CN1CCc2ccccc2C1	LANA-H2B inh 33
